From the supplement of paper PMC10849652
About 7,900 targets were measured; listed, in parts, are those with a hit and a random draw of the rest. About 0.6% of all pairs of compound and target were hits. A number with no mark means an inactive call.

What was measured:
Assay in all cases: log2 fold change, soluble protein after heating vs DMSO (PISA); higher = thermal stabilisation; K562 cells, 10 uM, 30 min; active = over 0.2 and 3.5 SD of the protein, either way, in both replicates (recomputed)
[1] = compound: C#Cc1cccc(Nc2ncnc3cc(OCCOC)c(OCCOC)cc23)c1 [erlotinib]
In short: (§1)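 Quantification of soluble protein used TMTpro 16plex LC-MS/MS, with channel sums equalised. Samples were the supernatant after 21,000xg for 90 min of pooled aliquots from K562 cells (2×10^6 cells/mL) treated with 10 μM compound for 30 min, heated for 3 min over 48°C-58°C, and extracted in PBS with 0.5% NP-40 at 4°C. Values, from duplicates, describe thermal stability against control samples on a log2 fold-change scale.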

[2] = compound: C/C(=N\NC(=O)C1=CC(=CC=C1)S(=O)(=O)N2CCOCC2)/C3=C(C=CC(=C3)Cl)O
In short: as §1

[3] = compound: C1=CC(=C(C=C1Cl)C2=NC3=NC=CN=C3C(=N2)NC4=CC=NC=C4)F
In short: as §1

[4] = compound: C1=CC(=CC=C1C2=NC3=C(N2)C=C(C=C3)C(=O)N)OC4=CC=C(C=C4)Cl
In short: as §1

[5] = compound: C1=CC2=C(C=CC(=C2)/C=C\3/C(=O)NC(=NCC4=CC=CS4)S3)N=C1
In short: as §1

[6] = compound: C1=CC2=NC=CN=C2C=C1/C=C/3\C(=O)NC(=O)S3
In short: as §1

[7] = compound: C1=CC=C(C=C1)C2=NC(=C(N2)C3=CC=NC=C3)C4=CC(=C(C=C4)Cl)O
In short: as §1

[8] = compound: C1=CC=C2C(=C1)C3=NNC4=CC=CC(=C43)C2=O
In short: as §1

[9] = compound: C1CCN(C1)C(=O)NC2=CC=CC(=C2)NC3=NC=C(C(=N3)NCCC4=CN=CN4)Br
In short: as §1

[10] = compound: C1CN(CCC1(CC2=CC=C(C=C2)Cl)N)C3=NC=NC4=C3C=CN4
In short: as §1

Sequence of UniProt P16278 (P16278 whole entry, looked up): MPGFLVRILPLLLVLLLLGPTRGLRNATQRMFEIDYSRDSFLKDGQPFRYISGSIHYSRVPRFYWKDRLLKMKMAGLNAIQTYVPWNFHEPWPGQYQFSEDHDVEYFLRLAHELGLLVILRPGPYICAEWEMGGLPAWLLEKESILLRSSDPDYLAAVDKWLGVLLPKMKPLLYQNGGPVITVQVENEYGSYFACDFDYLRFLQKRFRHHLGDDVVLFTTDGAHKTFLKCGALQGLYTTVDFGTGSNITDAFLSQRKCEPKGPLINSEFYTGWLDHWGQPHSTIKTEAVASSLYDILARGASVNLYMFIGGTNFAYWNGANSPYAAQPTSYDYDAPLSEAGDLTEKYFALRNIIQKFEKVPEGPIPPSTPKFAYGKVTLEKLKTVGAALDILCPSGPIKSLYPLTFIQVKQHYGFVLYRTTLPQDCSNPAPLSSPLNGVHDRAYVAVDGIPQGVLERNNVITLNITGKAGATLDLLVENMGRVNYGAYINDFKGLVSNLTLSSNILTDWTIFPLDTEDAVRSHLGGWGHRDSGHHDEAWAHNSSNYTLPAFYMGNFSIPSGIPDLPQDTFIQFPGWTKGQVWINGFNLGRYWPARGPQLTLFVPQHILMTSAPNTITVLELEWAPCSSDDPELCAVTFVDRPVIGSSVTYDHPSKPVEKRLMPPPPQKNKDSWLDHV
Sequence of UniProt P62879 (P62879 whole entry, looked up): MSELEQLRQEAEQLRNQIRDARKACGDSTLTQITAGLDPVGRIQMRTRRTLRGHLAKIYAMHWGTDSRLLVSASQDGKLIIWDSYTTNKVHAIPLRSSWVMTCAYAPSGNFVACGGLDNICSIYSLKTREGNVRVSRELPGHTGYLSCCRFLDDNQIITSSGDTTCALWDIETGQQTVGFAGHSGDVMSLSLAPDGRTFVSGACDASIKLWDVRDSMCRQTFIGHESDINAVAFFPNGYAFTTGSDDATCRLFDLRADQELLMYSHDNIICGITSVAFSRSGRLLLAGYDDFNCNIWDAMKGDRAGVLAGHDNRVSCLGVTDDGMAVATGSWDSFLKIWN
Sequence of UniProt Q53T59 (Q53T59 whole entry, looked up): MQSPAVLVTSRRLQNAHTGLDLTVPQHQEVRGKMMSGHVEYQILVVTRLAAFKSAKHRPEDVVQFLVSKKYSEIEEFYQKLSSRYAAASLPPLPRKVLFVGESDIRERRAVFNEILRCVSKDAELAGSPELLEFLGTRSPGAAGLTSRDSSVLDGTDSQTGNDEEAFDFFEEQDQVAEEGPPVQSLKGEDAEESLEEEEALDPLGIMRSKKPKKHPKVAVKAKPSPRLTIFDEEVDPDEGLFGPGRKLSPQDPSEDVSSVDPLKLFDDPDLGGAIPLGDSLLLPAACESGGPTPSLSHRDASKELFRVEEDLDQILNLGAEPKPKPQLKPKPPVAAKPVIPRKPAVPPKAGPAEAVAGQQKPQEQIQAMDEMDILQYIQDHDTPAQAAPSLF
Sequence of UniProt Q06546 (Q06546 whole entry, looked up): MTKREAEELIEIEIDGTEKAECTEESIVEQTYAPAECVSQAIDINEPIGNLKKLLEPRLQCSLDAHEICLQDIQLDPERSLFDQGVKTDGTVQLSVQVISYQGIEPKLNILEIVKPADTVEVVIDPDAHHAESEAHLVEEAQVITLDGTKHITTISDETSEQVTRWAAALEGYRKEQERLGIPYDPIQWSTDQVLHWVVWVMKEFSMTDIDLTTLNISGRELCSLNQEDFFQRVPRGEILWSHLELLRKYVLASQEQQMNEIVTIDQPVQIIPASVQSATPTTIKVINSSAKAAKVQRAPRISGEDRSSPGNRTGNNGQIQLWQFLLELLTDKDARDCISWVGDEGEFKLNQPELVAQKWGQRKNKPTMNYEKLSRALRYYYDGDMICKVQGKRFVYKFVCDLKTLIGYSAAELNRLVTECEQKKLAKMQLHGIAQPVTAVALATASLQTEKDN
Sequence of UniProt P08754 (P08754 whole entry, looked up): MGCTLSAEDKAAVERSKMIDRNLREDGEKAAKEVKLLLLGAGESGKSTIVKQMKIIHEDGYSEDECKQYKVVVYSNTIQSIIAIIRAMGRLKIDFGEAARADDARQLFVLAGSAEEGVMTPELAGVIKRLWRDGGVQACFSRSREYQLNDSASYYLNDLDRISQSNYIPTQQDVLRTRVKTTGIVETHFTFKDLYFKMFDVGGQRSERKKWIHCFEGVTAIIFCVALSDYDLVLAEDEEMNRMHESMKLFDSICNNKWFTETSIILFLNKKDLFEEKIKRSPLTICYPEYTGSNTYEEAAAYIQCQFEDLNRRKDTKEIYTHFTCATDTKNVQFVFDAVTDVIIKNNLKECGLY
Sequence of UniProt P00390 (P00390 whole entry, looked up): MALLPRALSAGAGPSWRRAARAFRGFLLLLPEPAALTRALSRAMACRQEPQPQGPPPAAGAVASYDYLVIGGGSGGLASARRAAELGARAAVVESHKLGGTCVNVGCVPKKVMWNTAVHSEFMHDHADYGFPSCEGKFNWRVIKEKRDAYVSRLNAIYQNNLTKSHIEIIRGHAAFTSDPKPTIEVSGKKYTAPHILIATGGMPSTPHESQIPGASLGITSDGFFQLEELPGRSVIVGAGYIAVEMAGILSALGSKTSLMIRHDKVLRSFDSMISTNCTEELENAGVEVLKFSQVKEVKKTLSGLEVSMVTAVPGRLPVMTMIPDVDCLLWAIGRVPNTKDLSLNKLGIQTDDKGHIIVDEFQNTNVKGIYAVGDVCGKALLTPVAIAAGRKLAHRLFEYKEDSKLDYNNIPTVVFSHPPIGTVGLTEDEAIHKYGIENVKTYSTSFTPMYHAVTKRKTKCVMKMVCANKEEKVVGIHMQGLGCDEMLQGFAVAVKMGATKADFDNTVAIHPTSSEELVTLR
Sequence of UniProt P30519 (P30519 whole entry, looked up): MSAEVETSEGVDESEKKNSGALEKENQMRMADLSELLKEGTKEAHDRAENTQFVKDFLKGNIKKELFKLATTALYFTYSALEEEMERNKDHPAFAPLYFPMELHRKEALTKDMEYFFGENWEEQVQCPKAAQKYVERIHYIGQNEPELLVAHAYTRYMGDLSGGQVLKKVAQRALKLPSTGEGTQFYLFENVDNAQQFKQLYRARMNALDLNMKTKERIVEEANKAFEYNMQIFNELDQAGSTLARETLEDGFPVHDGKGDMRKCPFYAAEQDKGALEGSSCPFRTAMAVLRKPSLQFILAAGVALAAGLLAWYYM
Sequence of UniProt Q7Z4H3 (Q7Z4H3 whole entry, looked up): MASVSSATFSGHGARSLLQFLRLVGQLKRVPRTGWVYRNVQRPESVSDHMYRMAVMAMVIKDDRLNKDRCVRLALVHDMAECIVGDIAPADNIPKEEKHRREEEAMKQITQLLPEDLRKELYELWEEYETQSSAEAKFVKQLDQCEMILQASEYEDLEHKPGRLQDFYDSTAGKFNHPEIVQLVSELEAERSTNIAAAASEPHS
Sequence of UniProt Q10471 (Q10471 whole entry, looked up): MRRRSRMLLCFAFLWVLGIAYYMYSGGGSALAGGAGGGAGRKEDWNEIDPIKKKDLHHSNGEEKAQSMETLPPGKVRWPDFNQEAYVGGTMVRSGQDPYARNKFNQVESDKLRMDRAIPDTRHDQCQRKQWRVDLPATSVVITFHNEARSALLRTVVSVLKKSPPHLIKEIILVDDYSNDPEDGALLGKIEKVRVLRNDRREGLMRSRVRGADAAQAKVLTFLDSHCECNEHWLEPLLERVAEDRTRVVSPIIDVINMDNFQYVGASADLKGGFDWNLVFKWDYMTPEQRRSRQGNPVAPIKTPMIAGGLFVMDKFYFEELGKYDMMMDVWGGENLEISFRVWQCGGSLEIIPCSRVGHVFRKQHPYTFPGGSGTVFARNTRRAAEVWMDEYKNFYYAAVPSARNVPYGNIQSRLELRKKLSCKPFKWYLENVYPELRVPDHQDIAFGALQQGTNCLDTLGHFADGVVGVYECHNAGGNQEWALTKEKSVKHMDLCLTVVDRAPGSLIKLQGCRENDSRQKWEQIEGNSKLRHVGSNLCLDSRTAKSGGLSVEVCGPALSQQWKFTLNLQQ
Sequence of UniProt P36915 (P36915 whole entry, looked up): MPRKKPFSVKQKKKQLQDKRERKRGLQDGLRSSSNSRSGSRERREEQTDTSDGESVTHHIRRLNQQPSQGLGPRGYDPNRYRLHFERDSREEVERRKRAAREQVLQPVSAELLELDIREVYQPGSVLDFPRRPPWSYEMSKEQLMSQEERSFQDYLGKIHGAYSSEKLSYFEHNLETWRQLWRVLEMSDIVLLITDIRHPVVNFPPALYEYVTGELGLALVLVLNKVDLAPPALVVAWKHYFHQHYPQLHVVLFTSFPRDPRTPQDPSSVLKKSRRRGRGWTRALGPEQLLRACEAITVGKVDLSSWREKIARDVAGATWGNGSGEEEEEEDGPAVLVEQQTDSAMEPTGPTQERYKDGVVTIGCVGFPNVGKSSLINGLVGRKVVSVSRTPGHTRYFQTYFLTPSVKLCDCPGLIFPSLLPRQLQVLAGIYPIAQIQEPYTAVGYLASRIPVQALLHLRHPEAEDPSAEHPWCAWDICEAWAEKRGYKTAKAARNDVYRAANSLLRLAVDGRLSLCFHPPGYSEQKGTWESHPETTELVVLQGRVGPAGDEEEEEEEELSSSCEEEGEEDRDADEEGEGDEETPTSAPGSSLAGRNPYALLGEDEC
Sequence of UniProt P78417 (P78417 whole entry, looked up): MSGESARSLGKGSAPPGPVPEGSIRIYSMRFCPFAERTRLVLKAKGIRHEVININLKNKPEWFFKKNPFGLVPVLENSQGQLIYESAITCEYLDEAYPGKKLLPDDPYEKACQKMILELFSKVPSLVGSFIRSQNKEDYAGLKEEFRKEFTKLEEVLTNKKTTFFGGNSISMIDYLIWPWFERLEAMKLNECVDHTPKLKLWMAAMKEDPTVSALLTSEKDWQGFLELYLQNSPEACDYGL

Target | log2 fold change [1] | log2 fold change [2] | log2 fold change [3] | log2 fold change [4] | log2 fold change [5] | log2 fold change [6] | log2 fold change [7] | log2 fold change [8] | log2 fold change [9] | log2 fold change [10]
HS1BP3 (UniProt Q53T59) | 0.008 | 0.042 | 0 | -0.073 | 0.147 | -0.008 | -0.032 | -0.03 |  | 
HMOX2 (UniProt P30519) | 0.065 | 0.057 | 0.039 | -0.038 | 0.024 | -0.023 | 0.03 | 0.032 | -0.04 | 0.016
HDDC2 (UniProt Q7Z4H3) | -0.014 | 0.059 | 0.039 | 0.018 | -0.072 | 0.034 | 0.292 (active) | 0.024 | -0.039 | 0.076
GNL1 (UniProt P36915) | 0.044 | 0.046 | 0.048 | -0.028 | 0.037 | -0.004 | 0.074 | 0 | 0.035 | -0.055
IFI30 (UniProt P13284) | 0.061 | 0.018 | -0.084 | 0.012 | -0.089 | 0.026 | 0.067 | 0.009 | -0.004 | 0.026
GALNT2 (UniProt Q10471) | -0.052 | 0.043 | 0.021 | 0 | 0.009 | 0.022 | 0.028 | 0.046 | 0.009 | 0.042
GABPA (UniProt Q06546) | 0.07 | 0.121 | 0.014 | -0.042 | 0.083 | -0.055 | 0.049 | 0.025 | -0.028 | 0.011
FUBP3 (UniProt Q96I24) | -0.059 | 0.007 | 0.084 | 0.019 | -0.014 | 0.069 | -0.017 | 0.002 | 0.009 | 0.036
GNAI3 (UniProt P08754) | -0.078 | -0.038 | -0.01 | 0.205 | 0.021 | 0 | 0.036 | -0.026 | -0.047 | 0.026
GNB2 (UniProt P62879) | 0.003 | 0.079 | -0.04 | 0.051 | -0.016 | 0.007 | -0.003 | 0.008 | -0.057 | -0.002
GSR (UniProt P00390) | -0.099 | 0.021 | 0.071 | 0.067 | 0.023 | 0.007 | -0.026 | -0.017 | 0.011 | 0.054
HECTD1 (UniProt Q9ULT8) | 0.009 | 0.127 | -0.031 | -0.003 | 0.025 | 0.087 | -0.038 | -0.035 | -0.076 | -0.204
ICMT (UniProt O60725) | 0.059 | -0.081 | 0.015 | -0.001 | 0.214 | -0.064 | 0.122 | -0.038 | -0.206 | -0.032
GLB1 (UniProt P16278) | -0.082 | 0.038 | 0 | -0.006 | 0.018 | -0.028 | 0.013 | -0.011 | 0.017 | -0.009
GSTO1 (UniProt P78417) | -0.009 | 0.007 | 0.065 | -0.001 | 0.006 | 0.278 (active) | 0.095 | 0.031 | -0.005 | 0.008
